Experiment [1] can be described thus: qHTS assay to test for compound auto fluorescence at 535 nm (green) in HEK293 cells (AID 720680).
Experiment [2] in a line: qHTS assay to test for compound auto fluorescence at 460 nm (blue) in HEK293 cell free culture (AID 720681). An outline of the steps:
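Test compounds were pinned into cell-free culture medium (DMEM with 10% FBS) and fluorescence was read directly at Ex/Em 405/460 nm. Signals were expressed as fluorescence equivalents of triamterene, with DMSO vehicle as control.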

Experiment [3] is described as follows: qHTS assay to test for compound auto fluorescence at 535 nm (green) in HEK293 cell free culture (AID 720682). An outline of the steps: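 Intrinsic compound fluorescence is measured in culture medium containing 10% FBS, with excitation at 485 nm and detection at 535 nm, referenced to fluorescein.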
Experiment [4] can be described thus: qHTS assay to test for compound auto fluorescence at 590 nm (red) in HEK293 cell free culture (AID 720683). An outline of the steps: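 Tox21 10K library compounds were pinned into cell-free DMEM with 10% FBS and fluorescence was read at excitation 540 nm. Activity is expressed as Rose Bengal sodium equivalency.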
Experiment [5] can be described thus: qHTS assay to test for compound auto fluorescence at 590 nm (red) in HepG2 cell free culture (AID 720684). An outline of the steps:
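Measured in medium alone (MEM containing 10% FBS) following pintool addition of compound; emission at 590 nm with 540 nm excitation, referenced to Rose Bengal sodium.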

Experiment [6] is described as follows: qHTS assay to test for compound auto fluorescence at 460 nm (blue) in HepG2 cell free culture (AID 720685). An outline of the steps:
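Compound (23 nL) or DMSO pinned into cell-free MEM with 10% FBS; blue fluorescence read at 405/460 nm excitation/emission, expressed as auto-fluorescence equivalency to triamterene.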

The nature of experiment [7]: qHTS assay to test for compound auto fluorescence at 535 nm (green) in HepG2 cell free culture (AID 720686).
Experiment [8] in a line: qHTS assay to test for compound auto fluorescence at 460 nm (blue) in HepG2 cells (AID 720687). An outline of the steps:
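Cells (2,000/well in MEM with 10% FBS) attached overnight at 37 C, then were exposed to compound or DMSO for 1 hr at 37 C, 5% CO2. Fluorescence read at Ex/Em 405/460 nm, expressed as triamterene-equivalent signal.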

Experiment [9] can be described thus: qHTS assay to identify small molecule antagonists of the glucocorticoid receptor (GR) signaling pathway - cell viability counter screen (AID 720693). Also: nearly all actives have a fitted effect of over 55% in size.
The nature of experiment [10]: qHTS assay for identifying genotoxic compounds that show differential cytotoxicity against isogenic chicken DT40 cell lines with known DNA damage response pathways - wild type cell line (AID 743012). Also: nearly all actives have a fitted effect of over 60% in size. Also: potency is read from the fitted curve at half-maximal effect. A digest of the protocol:
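Wild type DT40, 300 cells/well, ~0.5 h settle at 37 C/5% CO2; compounds in DMSO added by pintool; 40 h at 37 C/5% CO2; CellTiter-Glo, 30 min RT; luminescence.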

Experiment [11] can be described thus: qHTS assay for identifying genotoxic compounds that show differential cytotoxicity against isogenic chicken DT40 cell lines with known DNA damage response pathways - Rev3 mutant cell line (AID 743014). Also: nearly all actives have a fitted effect of over 55% in size. Also: potency is read from the fitted curve at half-maximal effect.
A short description of experiment [12]: qHTS assay for identifying genotoxic compounds that show differential cytotoxicity against isogenic chicken DT40 cell lines with known DNA damage response pathways - Rad54/Ku70 mutant cell line (AID 743015). Also: nearly all actives have a fitted effect of over 60% in size. Also: potency is read from the fitted curve at half-maximal effect.
Experiment [13] is described as follows: qHTS assay to identify small molecule antagonists of the androgen receptor (AR) signaling pathway - cell viability counter screen (AID 743033; also: nearly all actives have a fitted effect of over 45% in size).
Experiment [14] can be described thus: qHTS assay to identify small molecule antagonists of the androgen receptor (AR) signaling pathway using the MDA cell line - cell viability counter screen (AID 743041; also: nearly all actives have a fitted effect of over 45% in size). A digest of the protocol:
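Viability counter screen run alongside the AR antagonist reporter: cells seeded 5 h before compound, R1881 added, 16 h incubation at 37C without CO2, fluorescent CellTiter-Fluor signal quantified.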

Experiment [15] addresses Glucocorticoid receptor (Homo sapiens) (UniProt P04150). Put plainly: qHTS assay to identify small molecule agonists of the glucocorticoid receptor (GR) signaling pathway (AID 720691; active = well fitted activation curve with a large enough effect in the signal ratio in the repeat runs, not every such curve was filed as active; the % refers to the signal ratio; also: potency is read from the fitted curve at half-maximal effect). A digest of the protocol:
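Fluorescence intensity from LiveBLAzer B/G FRET substrate (2 h, room temperature) reports beta-lactamase expression driven by the glucocorticoid response element in GR-bla HeLa cells after 18 h compound exposure at 37 C.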

For experiment [16], the target named is Androgen receptor (Homo sapiens) (UniProt P10275). Kind of experiment: qHTS assay to identify small molecule agonists of the androgen receptor (AR) signaling pathway (AID 743036; active = well fitted activation curve with a large enough effect in the signal ratio in the repeat runs, with a control signal flat, not every such curve was filed as active; the % refers to the signal ratio). A digest of the protocol: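 Agonist activity was scored by beta-lactamase reporter fluorescence in stably transfected HEK293 cells exposed to compounds for 16 h at 37C and 5% CO2. Substrate loading took 2 h at room temperature.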
Chain of Androgen receptor (Homo sapiens) (P10275 whole entry, looked up): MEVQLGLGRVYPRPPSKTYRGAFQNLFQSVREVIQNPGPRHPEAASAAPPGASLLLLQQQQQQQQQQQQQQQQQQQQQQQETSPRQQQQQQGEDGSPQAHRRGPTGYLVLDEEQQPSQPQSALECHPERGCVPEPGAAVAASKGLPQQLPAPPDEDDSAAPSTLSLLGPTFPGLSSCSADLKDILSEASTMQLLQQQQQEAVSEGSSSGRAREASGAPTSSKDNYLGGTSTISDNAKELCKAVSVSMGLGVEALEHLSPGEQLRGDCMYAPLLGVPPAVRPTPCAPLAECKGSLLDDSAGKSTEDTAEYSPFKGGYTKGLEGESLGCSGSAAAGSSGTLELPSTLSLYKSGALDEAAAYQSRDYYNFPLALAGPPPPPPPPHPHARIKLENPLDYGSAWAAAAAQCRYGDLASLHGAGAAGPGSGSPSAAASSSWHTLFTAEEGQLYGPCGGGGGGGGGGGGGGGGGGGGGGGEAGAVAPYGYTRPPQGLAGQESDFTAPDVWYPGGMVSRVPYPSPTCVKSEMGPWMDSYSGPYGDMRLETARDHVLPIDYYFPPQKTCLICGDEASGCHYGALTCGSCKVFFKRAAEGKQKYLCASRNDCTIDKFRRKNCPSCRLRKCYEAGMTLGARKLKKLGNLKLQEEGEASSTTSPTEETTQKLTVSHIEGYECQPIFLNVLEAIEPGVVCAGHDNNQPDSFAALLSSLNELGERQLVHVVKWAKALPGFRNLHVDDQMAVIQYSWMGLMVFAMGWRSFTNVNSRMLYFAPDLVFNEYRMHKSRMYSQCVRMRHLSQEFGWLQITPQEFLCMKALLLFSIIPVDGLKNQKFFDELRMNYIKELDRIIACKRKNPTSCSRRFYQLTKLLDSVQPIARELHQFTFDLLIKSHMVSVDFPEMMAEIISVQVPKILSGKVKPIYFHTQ

Experiment [17] has the same target. Kind of experiment: qHTS assay to identify small molecule agonists of the androgen receptor (AR) signaling pathway using the MDA cell line (AID 743040; also: nearly all actives have a fitted effect of over 20% in size). A digest of the protocol: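 Luminescence from ONE-Glo, read after 30 min at room temperature, reflects MMTV-driven luciferase in MDA-kb2 cells (AR- and GR-responsive). Treatment lasted 16 h at 37C, 0% CO2.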

For experiment [18] the target is unchanged. Kind of experiment: qHTS assay to identify small molecule antagonists of the androgen receptor (AR) signaling pathway using the MDA cell line (AID 743042; also: nearly all actives have a fitted effect of over 55% in size). An outline of the steps: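 MDA-kb2 cells (human breast carcinoma, stably carrying an MMTV-luciferase reporter responsive to AR and GR) were plated at 3,000 cells/well and preincubated 5 hr at 37C, then given compound plus R1881 agonist for 16 h. ONE-Glo luminescence was read.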

Experiment [19] has as its target Glucocorticoid receptor (Homo sapiens) (UniProt P04150). Put plainly: qHTS assay to identify small molecule antagonists of the glucocorticoid receptor (GR) signaling pathway (AID 720692; active = well fitted inhibition curve with a large enough effect in the signal ratio in the repeat runs, not every such curve was filed as active; the % refers to the signal ratio). An outline of the steps:
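HeLa GR-bla cells; cmpd + dex 5 nM final, 18 h 37 C; LiveBLAzer B/G FRET substrate 2 h RT; fluorescence intensity read. Antagonist mode, qHTS.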

In experiment [20] the target is Androgen receptor (Homo sapiens) (UniProt P10275). Put plainly: qHTS assay to identify small molecule antagonists of the androgen receptor (AR) signaling pathway (AID 743035; active = well fitted inhibition curve with a large enough effect in the signal ratio in the repeat runs, not every such curve was filed as active; the % refers to the signal ratio). A digest of the protocol: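 Fluorescence from a beta-lactamase FRET substrate (LiveBLAzer B/G, 2 h, room temperature) measured inhibition of R1881-stimulated signaling in GeneBLAzer AR-UAS-bla HEK293 cells exposed to compound for 16 h at 37C.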

Unmarked numbers belong to inactive results. Results filed as inconclusive are left out. The source made the active and inactive calls. Unless noted, calls follow the shape of the dose curve; as a rule, active = well fitted curve in the direction sought with a large enough effect in the repeat runs; inconclusive = weak or mixed curves; inactive = no such curve, though single readings can be large; an effect the other way counts as inactive or inconclusive.
% is scaled to controls: 0 for no effect and ±100 for the full control effect.

Chain of Glucocorticoid receptor (Homo sapiens) (P04150 whole entry, looked up): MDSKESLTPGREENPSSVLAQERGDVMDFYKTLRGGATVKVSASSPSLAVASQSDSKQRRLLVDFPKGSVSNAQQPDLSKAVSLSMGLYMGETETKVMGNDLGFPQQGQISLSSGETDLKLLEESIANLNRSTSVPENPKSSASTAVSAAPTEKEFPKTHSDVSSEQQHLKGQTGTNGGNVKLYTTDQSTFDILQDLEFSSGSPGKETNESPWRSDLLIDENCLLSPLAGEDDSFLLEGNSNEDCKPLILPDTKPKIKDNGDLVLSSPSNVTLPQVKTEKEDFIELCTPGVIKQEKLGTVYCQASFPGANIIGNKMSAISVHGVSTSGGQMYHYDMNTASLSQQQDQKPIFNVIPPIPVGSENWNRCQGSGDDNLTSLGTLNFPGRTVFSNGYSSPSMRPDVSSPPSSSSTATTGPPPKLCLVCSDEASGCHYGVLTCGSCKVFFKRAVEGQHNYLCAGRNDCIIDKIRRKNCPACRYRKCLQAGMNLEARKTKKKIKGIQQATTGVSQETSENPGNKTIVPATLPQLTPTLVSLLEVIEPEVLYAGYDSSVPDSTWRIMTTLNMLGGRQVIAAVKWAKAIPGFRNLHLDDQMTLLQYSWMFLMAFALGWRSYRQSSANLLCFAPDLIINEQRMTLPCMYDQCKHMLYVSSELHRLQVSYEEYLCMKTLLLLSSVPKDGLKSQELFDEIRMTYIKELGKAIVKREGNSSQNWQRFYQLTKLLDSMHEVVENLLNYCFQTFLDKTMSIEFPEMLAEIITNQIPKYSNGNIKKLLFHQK

In the case of `C1=Cc2ccccc2C1`, the outcome in [1], in experiment [3], in [4], in experiment [5] and in experiment [7] was inactive. Further, the Potency result in experiment [2], in experiment [6], in experiment [8], in [9], in experiment [10] and in [11] was “inactive” throughout. For the same compound, the Potency result in experiment [12], in experiment [13] and in [14] was “inactive” throughout.

On to `O=C1c2cccc(O)c2C(=O)c2c(O)cc(CO)cc21`, for which the call in experiment [1], in experiment [3], in experiment [4], in [5] and in experiment [7] was inactive. For the same compound, the Potency result in experiment [2], in experiment [6], in experiment [8], in experiment [15], in experiment [9] and in experiment [10] was “inactive” each time. For the same compound, the Potency entry in experiment [13] and in experiment [14] was “inactive” throughout. Further, in [12], the Potency was 24.3 µM (active).

With `CC(C)NCC(O)c1cc(O)cc(O)c1` (centres undefined), the outcome in [1], in [3], in [4], in experiment [5] and in experiment [7] was inactive. The Potency entry in [2], in [6], in experiment [8], in [9], in [10] and in experiment [11] was “inactive” throughout. Also, the Potency result in [12], in experiment [13] and in experiment [14] was “inactive” in each case.

With `O=C(c1ccccc1)c1ccc2n1CCC2C(=O)O` (centres undefined), the result in experiment [1], in [3], in experiment [4], in experiment [5] and in experiment [7] was inactive. In addition, the Potency entry in experiment [2], in [6], in [8], in experiment [9], in [10] and in [11] was “inactive” each time. The Potency entry in experiment [12] and in [14] was “inactive” throughout.

As for `CC(=O)[C@@]1(O)CC[C@H]2[C@@H]3C[C@H](C)C4=CC(=O)CC[C@]4(C)[C@H]3CC[C@@]21C`, the outcome in experiment [1], in experiment [3], in experiment [4], in [5] and in experiment [7] was inactive. The Potency entry in experiment [2], in [6], in experiment [8], in experiment [9], in experiment [13] and in experiment [14] was “inactive” throughout. Moreover, the Potency was 0.0849 µM (active) in experiment [15], 16.8 µM (active) in [10] and 11.9 µM (active) in [11].

In the case of `CCCCCCOC(=O)CCC`, the compound was classed as inactive in experiment [1], in experiment [3], in experiment [4], in experiment [5] and in experiment [7]. Also, the Potency entry in experiment [2], in [6], in [8], in [9], in experiment [10] and in [11] was “inactive” throughout. For the same compound, the Potency result in experiment [14] is “inactive”.

As for `Oc1ccc(Cc2ccccc2)cc1`, the outcome in [1], in experiment [3], in experiment [4], in [5] and in [7] was inactive. In addition, the Potency entry in experiment [2], in [6], in experiment [8], in experiment [15], in experiment [9] and in experiment [10] was “inactive” throughout. Moreover, the Potency result in experiment [14] is “inactive”.

In the case of `CCN(CC)C(C)CN1c2ccccc2Sc2ccccc21` (centres undefined), the fluorescence, % of fluorescein in experiment [1] was -0.0513% [at 18.6 µM]. In addition, the fluorescence, % of fluorescent control is -0.0592% [at 18.6 µM] in [2], -0.0816% [at 18.6 µM] in experiment [4], 0.0011% [at 18.6 µM] in [6] and -0.0255% [at 18.6 µM] in [8]. In addition, the activity change in experiment [3] is -0.135% [at 18.6 µM]. The fluorescence, % of Rose Bengal in experiment [5] was -0.332% [at 18.6 µM]. The fluorescence, % of fluorescein control in experiment [7] was -0.0641% [at 18.6 µM]. Further, the Potency entry in experiment [15], in experiment [9], in experiment [11], in [13] and in experiment [14] was “inactive” throughout.

Take `O=C(NS(=O)(=O)/C=C/c1cccs1)c1ccc(F)cc1Br`: the compound was called inactive in experiment [1], in [3], in [4], in experiment [5], in experiment [7] and in [16]. Also, the Potency result in experiment [2], in [6], in [8], in experiment [9], in experiment [10] and in experiment [11] was “inactive” each time. For the same compound, the Potency result in [12], in [13], in [17], in experiment [14] and in [18] was “inactive” throughout.

Turning to `C=CC(=O)OCCOC(=O)CCC(=O)O`, the compound was classed as inactive in [1], in [3], in [4], in experiment [5] and in experiment [7]. The Potency result in experiment [2], in experiment [6], in experiment [8], in experiment [19], in experiment [9] and in [11] was “inactive” throughout. Moreover, in [14], the Potency entry is “inactive”.

Consider `CC(C)c1ccc2c(C(C)C)cc(C(C)C)c(S(=O)(=O)O)c2c1`, for which the compound was classed as inactive in experiment [1], in experiment [3], in experiment [4], in experiment [5] and in experiment [7]. The Potency entry in [2], in experiment [6], in experiment [8], in [15], in experiment [9] and in experiment [11] was “inactive” throughout. The Potency result in experiment [12], in experiment [13], in experiment [20], in experiment [17], in experiment [14] and in [18] was “inactive” each time.

`COc1ccc([C@@H]2Sc3ccccc3N(CCN(C)C)C(=O)[C@@H]2OC(C)=O)cc1`: the outcome in experiment [1], in [3], in experiment [4], in experiment [5] and in [7] was inactive. Further, the Potency result in [2], in experiment [6], in [8], in experiment [15], in experiment [9] and in experiment [13] was “inactive” in each case. The Potency result in [14] is “inactive”.

For the compound `Oc1ccc(O)c2c(O)cccc12`, the compound was classed as inactive in experiment [1], in experiment [3], in [4], in [5] and in [7]. Besides, the Potency result in experiment [2], in [6], in experiment [8], in experiment [15], in experiment [10] and in [11] was “inactive” throughout. For the same compound, in [12], the Potency entry was “inactive”.

For the compound `CC(C)NCC(O)COc1ccc(CC(N)=O)cc1` (centres undefined), the call in [1], in [3], in experiment [4], in experiment [5] and in experiment [7] was inactive. Also, the Potency result in [2], in experiment [6], in [8], in [9], in experiment [10] and in [11] was “inactive” each time. The Potency result in experiment [12], in experiment [13] and in experiment [14] was “inactive” each time.

Consider `CCCCOC(=O)c1ccccc1C(=O)OCC(CC)CCCC` (centres undefined), for which the result in experiment [1], in experiment [3], in [4], in [5] and in [7] was inactive. The Potency result in experiment [2], in experiment [6], in experiment [8], in experiment [15], in experiment [9] and in [10] was “inactive” throughout. The Potency entry in experiment [12], in experiment [13] and in experiment [14] was “inactive” each time.

These data come from PubChem BioAssay (Tox21).
